Experimental data reported in PubChem BioAssay.
Active and inactive are the calls of the source. Unless noted, no rule for the calls is given here.

Columns and labels:
[1] = compound effects on lung adenocarcinoma cell viability – A549, calcein-AM fluorescence, 48 h, basal, profiling panel (AID 1162); conditions: higher = more signal; also: test concentration not given here
[2] = compound effects on differentiated 3T3-L1 adipocyte viability – cell-based, 3T3-L1 adipocytes, calcein-AM fluorescence, 48 h, basal, profiling panel (AID 1163); conditions: 3T3-L1 adipocytes viability, higher = more signal; also: test concentration not given here
[3] = compound effects on hepatocellular carcinoma cell viability – HepG2, calcein-AM fluorescence, 48 h, basal, profiling panel (AID 1164); conditions: higher = more signal; also: test concentration not given here
[4] = compound effects on multiple myeloma cell viability – MM1S, calcein-AM fluorescence, 48 h, basal, profiling panel (AID 1165); conditions: higher = more signal; also: test concentration not given here
[5] = calcein-AM signal in unstimulated myeloma cells – cell-based, calcein-AM fluorescence, 48 h, PK04 Diversity Set, profiling panel (AID 1166); conditions: RPMI8226 myeloma viability, higher = more signal;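 also: cells grown under basal conditions without added stimulus; test concentration not given here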
[6] = JC-1 mitochondrial signal, unstimulated HepG2 cells – cell-based, JC-1 fluorescence, 24 h, 100 nL compound, profiling panel (AID 1167); conditions: HepG2 mitochondrial potential, higher = more signal; also: test concentration not given here
[7] = JC-1 mitochondrial signal, unstimulated adipocytes – cell-based, JC-1 fluorescence, 3T3-L1 adipocytes, 24 h, 100 nL compound, profiling panel (AID 1168); conditions: JC-1 mitochondrial fluorescence, higher = more signal, called active from +8 up or from −8 down; also: test concentration not given here
[8] = JC-1 mitochondrial signal, unstimulated myeloma cells – cell-based, JC-1 fluorescence, RPMI8226, 24 h, 100 nL compound, profiling panel (AID 1169); conditions: JC-1 mitochondrial potential fluorescence, higher = more signal; also: test concentration not given here
[9] = JC-1 mitochondrial signal, unstimulated MM1S myeloma – cell-based, JC-1 fluorescence, 24 h, 100 nL compound, profiling panel (AID 1170); conditions: MM1S mitochondrial potential, higher = more signal; also: test concentration not given here
[10] = resazurin metabolic signal in A549 cells – cell-based, resazurin fluorescence, 24 h, PK04 Diversity Set, profiling panel (AID 1171); conditions: A549 viability, higher = more signal, called active from +8 up or from −8 down; also: test concentration not given here
[11] = resazurin metabolic signal in HepG2 cells – cell-based, resazurin fluorescence, 24 h, PK04 Diversity Set, profiling panel (AID 1172); conditions: HepG2 viability, higher = more signal; also: test concentration not given here
[12] = budding yeast growth changes without added modifier – OD600, strain BY4716, 24 h, basal condition, primary screen (AID 1173); conditions: S. cerevisiae BY4716 growth, OD600, 24 h; higher = more signal, called active from +8 up or from −8 down
[13] = viability profiling in MM1S myeloma cells – cell-based, resazurin fluorescence, basal, 24 h, PK04 Diversity Set, profiling panel (AID 1174); conditions: higher = more signal, called active from +8 up or from −8 down; also: test concentration not given here
[14] = target: Dihydroorotate dehydrogenase (quinone), mitochondrial (Plasmodium falciparum (isolate 3D7)) (UniProt Q08210); experiment: inhibition of P. falciparum DHODH – biochemical, C-terminal His tag, absorbance 600 nm, primary screen (AID 1175); conditions: PfDHODH enzyme, DCIP absorbance 600 nm; higher = more signal, called active from +8 up or from −8 down;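 also: recombinant parasite enzyme with a five histidine tag at its C terminus; test concentration not given here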
[15] = inhibition of PAO1 biofilm formation – strain PAO1, LB-PBS medium, absorbance 600 nm, primary screen (AID 1176); also: test concentration not given here; conditions: P. aeruginosa PAO1 growth/biofilm, A600, 12 h; higher = more signal
[16] = growth modulation of vineyard yeast isolate – strain RM11-1a, OD600, basal, 24 h, primary screen (AID 1177);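 also: cultures grown under basal conditions with no added stressor; test concentration not given here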; conditions: S. cerevisiae RM11-1a growth, OD600, 24 h; higher = more signal, called active from +8 up or from −8 down
[17] = growth of efflux-deficient E. coli DRC39 – strain DRC39, OD650, 24 h, E. coli filamentation inducers, primary screen (AID 1178);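 also: growth measured as culture turbidity by optical density at 650 nm; test concentration not given here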; conditions: E. coli DRC39 acrAB, higher = more signal, called active from +8 up or from −8 down
[18] = growth of efflux-deficient E. coli DRC39 – strain DRC39, OD650, 48 h, E. coli filamentation inducers, primary screen (AID 1179);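 also: screen aims at cell division blockers that make cells filament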; conditions: E. coli DRC39 delta-acrAB growth, higher = more signal, called active from +8 up or from −8 down
[19] = viability profiling in RPMI8226 myeloma cells – cell-based, resazurin fluorescence, basal, 24 h, PK04 Diversity Set, profiling panel (AID 1180); conditions: higher = more signal;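 also: RPMI8826 multiple myeloma cell line at 5000 cells per well; test concentration not given here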
[20] = target: E3 ubiquitin-protein ligase XIAP (Homo sapiens) (UniProt P98170); experiment: small molecules binding XIAP protein – biophysical, small-molecule microarray, fluorescence 635 nm, primary screen (AID 1181); conditions: higher = more signal;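 also: score merges 667 nm emission and signal to noise over triplicate slides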
Chain of E3 ubiquitin-protein ligase XIAP (Homo sapiens) (P98170 whole entry, looked up): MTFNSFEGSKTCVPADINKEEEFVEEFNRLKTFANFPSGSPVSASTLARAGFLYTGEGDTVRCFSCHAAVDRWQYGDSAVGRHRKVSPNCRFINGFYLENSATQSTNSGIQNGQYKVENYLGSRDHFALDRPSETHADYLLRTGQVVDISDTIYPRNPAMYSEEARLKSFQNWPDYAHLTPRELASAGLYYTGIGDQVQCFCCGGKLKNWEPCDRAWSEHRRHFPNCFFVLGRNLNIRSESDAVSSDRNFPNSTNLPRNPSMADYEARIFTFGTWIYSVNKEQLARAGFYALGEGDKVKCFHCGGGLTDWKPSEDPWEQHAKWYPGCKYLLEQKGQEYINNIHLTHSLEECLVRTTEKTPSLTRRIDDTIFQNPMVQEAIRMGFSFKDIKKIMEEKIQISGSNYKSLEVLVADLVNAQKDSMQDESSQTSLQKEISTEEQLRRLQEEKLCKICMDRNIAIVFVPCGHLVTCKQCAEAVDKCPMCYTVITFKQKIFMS

Chain of Dihydroorotate dehydrogenase (quinone), mitochondrial (Plasmodium falciparum (isolate 3D7)) (Q08210 whole entry, looked up): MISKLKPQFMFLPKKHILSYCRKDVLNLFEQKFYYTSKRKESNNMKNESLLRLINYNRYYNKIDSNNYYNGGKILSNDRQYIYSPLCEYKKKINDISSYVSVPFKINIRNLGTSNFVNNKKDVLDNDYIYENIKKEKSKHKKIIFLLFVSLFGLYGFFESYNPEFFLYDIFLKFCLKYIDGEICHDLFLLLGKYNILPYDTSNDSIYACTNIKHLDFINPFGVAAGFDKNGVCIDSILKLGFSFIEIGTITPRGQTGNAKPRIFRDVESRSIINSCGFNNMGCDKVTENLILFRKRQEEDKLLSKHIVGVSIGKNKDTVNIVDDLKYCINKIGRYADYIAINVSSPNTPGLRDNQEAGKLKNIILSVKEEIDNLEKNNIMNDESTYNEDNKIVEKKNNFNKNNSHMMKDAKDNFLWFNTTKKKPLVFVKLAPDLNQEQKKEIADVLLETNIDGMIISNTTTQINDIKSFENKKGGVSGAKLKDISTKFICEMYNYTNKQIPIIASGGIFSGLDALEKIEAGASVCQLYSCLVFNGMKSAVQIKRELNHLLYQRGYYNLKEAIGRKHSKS

Compound	z-score [1]	z-score [2]	z-score [3]	z-score [4]	z-score [5]	z-score [6]	z-score [7]	z-score [8]	z-score [9]	z-score [10]	z-score [11]	z-score [12]	z-score [13]	composite z-score [14]	z-score [15]	z-score [16]	z-score [17]	z-score [18]	z-score [19]	composite z-score [20]
CCC[C@@H]1C=C(C(=O)OCC)[C@H](c2ccccc2)N1S(=O)(=O)c1ccc(C)cc1	-1.78	-0.937	-2.37	-1.19	-2.96	3.86	0.437 (inactive)	-0.756	-0.65	1.8 (inactive)	-0.197	1.53 (inactive)	-0.37 (inactive)	-0.0973 (inactive)	0.0362 (inactive)	1.84 (inactive)	-0.213 (inactive)	0.0062 (inactive)	-1.89	-0.0696
O=C1N(Cc2ccccc2)c2ccccc2[C@H]2OC(c3ccc(OCCCO)cc3)=N[C@@]12Cc1ccccc1	-1.22	1.93	-1.78	-2.75	-4.59	-0.67	1.56 (inactive)	-1.26	-1.66	-2.1 (inactive)	-1.46	-0.084 (inactive)	-3.4 (inactive)	0.983 (inactive)	0.565 (inactive)	2.15 (inactive)	0.383 (inactive)	-0.362 (inactive)	-3.36	0.0297
COC(=O)C(CC#Cc1ccc2c(c1)[C@]1(C(=O)N2)[C@H](c2ccc(O)cc2)N2[C@H](c3ccccc3)[C@H](c3ccccc3)OC(=O)[C@H]2[C@@H]1C(=O)N1CCc2cc(OC)c(OC)cc2C1)C(=O)OC	-0.581	-0.959	-0.184	-1.71	-4.43	-2.15	0.124 (inactive)	-1.22	-1.03	-0.0149 (inactive)	0.445	0.954 (inactive)	-0.938 (inactive)	-11.2 (active)	0.573 (inactive)	1.58 (inactive)	-0.158 (inactive)	-0.627 (inactive)	-4.12	-0.117
Cc1c(-c2ccc(-c3ccc(Cl)c(Cl)c3)o2)nc(-c2ccccc2)c2c1CO[Si]2(C(C)C)C(C)C	-0.719	-0.527	0.0118	-3.01	-3.96	-1.38	-0.313 (inactive)	-0.933	-1.66	0.525 (inactive)	0.368	-0.922 (inactive)	-2 (inactive)	-0.063 (inactive)	0.82 (inactive)	-0.569 (inactive)	0.575 (inactive)	0.462 (inactive)	-0.639	0.504
Cc1ccccc1C(O)C1C=CC2C(=O)N(c3ccccc3)C(=O)C2N1Nc1ccccc1F (stereo not given)	0.569	-0.522	-0.157	-0.584	-0.666	-2.82	-1.49 (inactive)	-0.0566	0.368	-0.425 (inactive)	-0.954	-0.822 (inactive)	-1.08 (inactive)	0.115 (inactive)	1.07 (inactive)	0.362 (inactive)	-0.274 (inactive)	-0.542 (inactive)	-1.01	0.202
CN(C)CCCCNC(=O)[C@H]1C[C@H]2C(=O)N[C@@H](Cc3ccccc3)C(=O)N2[C@H]1c1cccc(OCCO)c1	-0.411	-0.0901	0.219	0.642	0.826	0.17	-0.259 (inactive)	0.264	-0.396	1.12 (inactive)	1.36	-0.456 (inactive)	1.38 (inactive)	0.65 (inactive)	-0.254 (inactive)	-0.372 (inactive)	0.553 (inactive)	0.862 (inactive)	1.06	0.0512
C=CCC(OC(C)=O)[C@@H]1[C@@H](N(Cc2ccc(-c3cccc(C(F)(F)F)c3)o2)C(=O)c2cccc3ccccc23)c2cc(OCCCO)ccc2N1C(=O)c1ccc2ccccc2n1 (stereo not given in full)	-0.16	0.953	-0.0619	-0.142	-2.18	2.43	-0.637 (inactive)	0.307	0.582	-0.871 (inactive)	-0.892	-0.606 (inactive)	-0.864 (inactive)	0.995 (inactive)	-0.51 (inactive)	0.356 (inactive)	0.249 (inactive)	-0.195 (inactive)	-0.804	-0.227
COC(=O)[C@@]1(Cc2ccc(F)cc2)[C@H]2c3cc(C(=O)N(C)C)n(CCN4CCOCC4)c3C[C@H]2CN1C(=O)c1ccccc1	-1.27	0.234	-0.796	-1.05	-0.995	-0.738	-0.318 (inactive)	-0.245	-0.28	0.389 (inactive)	0.255	1.22 (inactive)	-0.663 (inactive)	-0.521 (inactive)	0.0818 (inactive)	0.7 (inactive)	0.187 (inactive)	-0.957 (inactive)	0.874	0.138
CCCC=C(CCC)[C@@H](NC(=O)c1ccco1)c1ccc(C(=O)OC)cc1	-4.29	-1.72	-5.68	-3.26	-4.76	-4.88	-0.458 (inactive)	-0.736	-2.86	6.91 (inactive)	3.5	1.39 (inactive)	1.12 (inactive)	-0.0216 (inactive)	-0.387 (inactive)	1.67 (inactive)	-0.422 (inactive)	-0.245 (inactive)	-2.8	0.251
COCCOC(=O)N1C(=O)[C@@]2(c3cc(C#CC4(O)CCCCCC4)ccc31)[C@H](c1ccc(OCCO)cc1)N1[C@H](c3ccccc3)[C@H](c3ccccc3)OC(=O)[C@H]1[C@@H]2C(N)=O	-0.29	0.902	-1.52	-3.04	-3.86	-2.03	-0.408 (inactive)	-0.814	-1.21	-0.933 (inactive)	-0.776	0.581 (inactive)	-3.25 (inactive)	-0.259 (inactive)	1.84 (inactive)	1.89 (inactive)	-0.236 (inactive)	-0.635 (inactive)	-3.62	-0.142
COC(=O)C1=CC(CCCO)=CC(c2ccc(CN3CCCC3)cc2)N(Cc2sc3ccccc3c2Cl)C=C1C(=O)OC (stereo not given)	1.38	0.0739	1.72	0.217	0.662	4.71	0.531 (inactive)	0.393	2.3	-0.142 (inactive)	0.666	-2.54 (inactive)	0.691 (inactive)	-1.63 (inactive)	0.186 (inactive)	-1.62 (inactive)	0.735 (inactive)	1.29 (inactive)	0.85	-0.0084
CN(C)CCCCNC(=O)[C@H]1C[C@H]2C(=O)NCC(=O)N2[C@H]1c1cccc(OCCO)c1	1.11	-0.237	-0.13	0.585	0.0875	0.348	0.871 (inactive)	-0.223	-0.348	1.26 (inactive)	1.15	0.425 (inactive)	1.59 (inactive)	-0.0392 (inactive)	-0.711 (inactive)	1.06 (inactive)	0.779 (inactive)	0.834 (inactive)	0.158	-0.0286
CCCCC(O)C1C=CC2C(=O)N(C)C(=O)C2N1Nc1ccccc1 (stereo not given)	-0.961	-1.89	-0.595	-1.29	-0.419	-1.73	0.64 (inactive)	-0.16	0.402	-0.98 (inactive)	-1.63	0.216 (inactive)	-1.39 (inactive)	0.957 (inactive)	1.22 (inactive)	1.53 (inactive)	-0.867 (inactive)	-0.618 (inactive)	-1.5	0.0742
CC1(C)OC[C@@]23C=C(Br)[C@@H](C[C@H]12)[C@@]1(CO1)C3=O	0.0066	-0.588	-0.0344	-0.229	-0.215	-0.973	0.228 (inactive)	0.855	-0.151	-0.843 (inactive)	-0.0972	-1.2 (inactive)	0.0059 (inactive)	0.253 (inactive)	-0.0582 (inactive)	0.617 (inactive)	-0.509 (inactive)	-0.457 (inactive)	0.325	-0.02
CC(C)N1CC=CC23O[C@@H]4C=CCCOC(=O)C4[C@H]2C(=O)N(CCCCCO)[C@@H]3C1=O (stereo not given in full)	-0.211	-0.288	1.28	1.57	1.7	0.77	1.19 (inactive)	0.0326	-1.08	0.846 (inactive)	0.613	0.848 (inactive)	0.988 (inactive)	-0.727 (inactive)	0.0126 (inactive)	0.581 (inactive)	1.01 (inactive)	0.798 (inactive)	1.42	0.0684
C#CCN([C@H](/C=C/C1CC1)[C@@H](O)Cc1ccccc1)[C@@H](Cc1ccccc1)C(=O)OC	-0.509	-0.129	-0.0708	-1.2	-2.55	3.34	0.292 (inactive)	-0.842	-1.33	3.31 (inactive)	1.82	0.0363 (inactive)	1.59 (inactive)	0.373 (inactive)	-0.319 (inactive)	0.97 (inactive)	1.07 (inactive)	0.968 (inactive)	0.737	0.271
C=C(/C(=C/C[C@H](OC(=O)c1ccncc1)c1ccccc1OCCO)c1cc(C(=O)OC)ccc1OC)C(C)C	0.0292	0.322	-0.275	-1.85	-0.122	0.589	-0.617 (inactive)	-0.429	0.00378	1.47 (inactive)	0.456	0.0223 (inactive)	-0.493 (inactive)	-4.24 (inactive)	0.297 (inactive)	0.0488 (inactive)	-0.822 (inactive)	-0.869 (inactive)	0.956	-0.0478
CN(C)CCCNC(=O)[C@@]1(Cc2ccccc2I)c2ccccc2C(=O)N(Cc2ccccc2)[C@H]1c1ccc(CO)cc1	-2.02	-0.826	-3.4	-3.73	-3.31	0.601	-0.354 (inactive)	-0.681	-1.54	-3.32 (inactive)	-3.78	-3.24 (inactive)	-0.892 (inactive)	-0.19 (inactive)	0.292 (inactive)	0.209 (inactive)	0.0574 (inactive)	0.252 (inactive)	-1.89	0.24
